Experimental findings from PubChem BioAssay AID602143 (Vanderbilt Specialized Chemistry Center, 2011) are described below.

A number with no mark means an inactive call. Rule as the data show it: active = remaining activity below about 50%; inactive = the rest.

Phospholipase D2 (Homo sapiens), sequence (O14939 whole entry, looked up): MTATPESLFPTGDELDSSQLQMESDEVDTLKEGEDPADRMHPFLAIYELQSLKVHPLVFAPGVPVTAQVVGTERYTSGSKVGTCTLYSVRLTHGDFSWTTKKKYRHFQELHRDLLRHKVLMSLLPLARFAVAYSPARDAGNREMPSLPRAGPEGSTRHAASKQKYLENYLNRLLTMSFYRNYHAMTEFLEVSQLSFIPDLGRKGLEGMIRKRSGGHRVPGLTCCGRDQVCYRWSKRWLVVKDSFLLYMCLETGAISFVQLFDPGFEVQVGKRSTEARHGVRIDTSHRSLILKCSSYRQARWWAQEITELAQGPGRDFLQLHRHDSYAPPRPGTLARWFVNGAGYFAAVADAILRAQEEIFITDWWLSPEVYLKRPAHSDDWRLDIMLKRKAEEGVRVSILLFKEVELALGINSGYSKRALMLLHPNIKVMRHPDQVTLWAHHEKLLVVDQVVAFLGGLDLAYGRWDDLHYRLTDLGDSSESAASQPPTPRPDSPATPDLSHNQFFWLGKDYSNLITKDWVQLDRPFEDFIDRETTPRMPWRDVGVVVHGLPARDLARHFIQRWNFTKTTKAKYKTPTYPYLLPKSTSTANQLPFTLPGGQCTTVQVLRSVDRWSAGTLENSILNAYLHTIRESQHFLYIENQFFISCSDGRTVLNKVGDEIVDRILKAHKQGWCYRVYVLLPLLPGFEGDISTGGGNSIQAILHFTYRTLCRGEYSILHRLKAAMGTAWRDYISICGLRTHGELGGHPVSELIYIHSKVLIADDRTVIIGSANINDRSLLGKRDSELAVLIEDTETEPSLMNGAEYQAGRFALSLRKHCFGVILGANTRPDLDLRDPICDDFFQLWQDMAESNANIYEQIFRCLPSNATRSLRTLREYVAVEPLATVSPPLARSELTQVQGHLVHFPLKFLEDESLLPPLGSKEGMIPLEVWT
Phospholipase D2 (Homo sapiens), sequence (O14939 whole entry, looked up): as above

This assay addresses Phospholipase D2 (Homo sapiens) (UniProt O14939). Nature of the assay: cellular phospholipase D2 activity inhibition – cell-based, HEK293, single concentration (AID 602143).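 Also: tested at 200 nM.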 Conditions: HEK293 cellular PLD2 activity, percent of control; stronger effect = lower value.
Usually remaining activity stands for the signal under treatment as a percentage of the control signal. For `O=C(NCCN1CCC2(CC1)CNc1ccccc12)C1CC1c1ccccc1` (stereo not drawn), the remaining activity is 91.2%. The result for `CC1(C)[C@@H]2CC[C@@]1(CS(=O)(=O)NCCN1CCC(n3c(=O)[nH]c4ccccc43)CC1)C(=O)C2` reads 79.6%; that for `CN1CCC2(CCN(CCNC(=O)c3ccc4ccccc4c3)CC2)C1=O`, 129%.
